From ChEMBL document CHEMBL1157539, “Thousands of chemical starting points for antimalarial lead identification” (Nature, 2010)

How the values were obtained:
Format in all cases: functional
Plasmodium falciparum [1] = experiment: GSK_TCMDC: Inhibition of Plasmodium falciparum 3D7 in whole red blood cells, using parasite LDH activity as an index of growth. Test compounds present at 2uM
Plasmodium falciparum [2] = experiment: GSK_TCMDC: Inhibition of Plasmodium falciparum Dd2 in whole red blood cells, using parasite LDH activity as an index of growth. Test compounds present at 2uM
HepG2 = experiment: GSK_TCMDC: Percent inhibition of human HepG2 cell line. Test compounds present at 10uM.

Row | SMILES | Inhibition (Plasmodium falciparum [1]) [%] | Inhibition (Plasmodium falciparum [2]) [%] | Inhibition (HepG2) [%]
1 | Fc1ccc(Nc2nnc(CNC3CCN(Cc4ccc(Cl)c(Cl)c4)CC3)[nH]2)cc1 | 100 | 36 | 18
2 | COc1ccc2sc(CNCCCNc3cc(=O)c4ccccc4[nH]3)c(Cl)c2c1.Cl | 85 | 42 | 1
3 | CCCC(C)NC(=O)[C@H]1CNCCN1C(=O)CCCc1ccccc1.O=C(O)C(F)(F)F (stereo not given in full) | 96 | 98 | 47
4 | Nc1c(Cl)cc(C(O)CNCCCCCCCCCc2ccccn2)cc1Cl (stereo not given) | 98 | 83 | 9
5 | CC(C)Nc1nc(NC2CCCCC2)nc(N2CCCCCCC2)n1 | 86 | 96 | 13
6 | CC(C)(C)OC(=O)NCCc1cccc(-c2c[nH]c3ncc(-c4cccc(NS(C)(=O)=O)c4)cc23)c1 | 97 | 71 | 16
7 | Cn1c(Nc2cc(C(C)(C)C)on2)nc2cc(Nc3ccnc(Nc4ccc(CS(C)(=O)=O)cc4)n3)ccc21 | 100 | 68 | 37
8 | Cl.Nc1cccc(C=CC(=O)N=c2cc[nH]c3ccccc23)c1 | 98 | 60 | 7
9 | Cc1cc(N2CCCCC2)nc2ccc(NC(=O)c3cncc(Br)c3)cc12 | 100 | 86 | 0
10 | Cc1cc(N[C@@H](CC(C)C)C(=O)NCCc2ccccc2)nc(NCCc2cccs2)n1.O=C(O)C(F)(F)F | 89 | 16 | 0
11 | CN(C)CCCNCc1ccc(-c2ccc(F)c(Cl)c2)o1.Cl | 93 | 69 | 29
12 | COc1ccc(Cl)cc1-c1nc(C(=O)NCCN2CCCCC2)c(C)s1.O=C(O)C(F)(F)F | 97 | 10 | 16
13 | O=C(Cc1cccnc1)Nc1cccc(-c2cccc(-c3nc4cc(C(F)(F)F)ccc4[nH]3)c2)c1 | 99 | 38 | 42
14 | COc1cc(C=NNc2cc(C)nc3c(OC)cccc23)cc(OC)c1OC | 94 | 49 | 2
15 | Cc1[nH]c(C)c(-c2ccc(-c3ccc(Cl)cc3)nc2)c(=O)c1Br | 97 | 96 | 21
16 | O=C(Nc1cccc(C(F)(F)F)c1)c1cccc(S(=O)(=O)NCC2CCN(CC3CCCCC3)CC2)c1.O=C(O)C(F)(F)F | 97 | 5 | 27
17 | CN(C)C1CCN(CC#Cc2cc3ncnc(Nc4ccc(OCc5cccc(F)c5)c(Cl)c4)c3s2)CC1 | 85 | 5 | 34
18 | Nc1cccc(-c2ccc3ccnc(N)c3c2)c1 | 91 | 66 | 30
19 | COc1cc(C(=O)Nc2cccc(-c3nc4ccccc4[nH]3)c2)ccc1OC(C)=O | 83 | 37 | 16
20 | CCCCOc1ccc(-c2nc3ccccc3[nH]2)cc1 | 86 | 82 | 21
21 | CCc1ccc(CN2CCC(CNC(=O)c3cc(-c4ccccc4Cl)cs3)C2)cc1.O=C(O)C(F)(F)F (stereo not given) | 98 | 0 | 14
22 | CCN(CC)CCCCNc1cc(-c2[nH]c(-c3c(Cl)cccc3Cl)nc2-c2ccc3cc(OC)ccc3c2)ccn1.O=C(O)C(F)(F)F | 95 | 93 | 23
23 | COc1cccc(C2=CC(C)(C)Oc3cc(OCCN(C)C)ccc32)c1.Cl | 97 | 96 | 57

Row | SMILES | Inhibition (Plasmodium falciparum [1]) [%] | Inhibition (Plasmodium falciparum [2]) [%] | Inhibition (HepG2) [%]
24 | COc1cccc(-c2cc(-c3ccc(NC(=O)c4ccccc4)cc3)c3c(N)ncnc3n2)c1 | 99 | 98 | 0
25 | Cc1nc2ccccc2c(=O)n1NCc1ccc(Cl)c(Cl)c1 | 96 | 92 | 12
26 | COc1ccc(CCn2c(=N)c(C(=O)NCc3ccccc3)cc3c(=O)n4ccccc4nc32)cc1 | 100 | 18 | 14
27 | c1nc(CCNc2nc(Nc3ccc4c(c3)OCO4)nc(NC3CCCC3)n2)c[nH]1 | 80 | 0 | 0
28 | CC1(C)NC(N)=NC(=N)N1OCc1cccc(Cl)c1Cl.Cl | 92 | 75 | 68
29 | COCCNCc1cccc(C#Cc2cc3ncnc(Nc4ccc(OCc5cccc(F)c5)c(Cl)c4)c3s2)n1 | 99 | 52 | 35
30 | Cc1cc(=NN=Cc2ccccc2)c2cc(F)ccc2[nH]1 | 100 | 94 | 11
31 | CC1CCCCN1Cc1cccc(-c2c[nH]c3nc(NC4CCCC4)ncc23)c1.O=C(O)C(F)(F)F (stereo not given) | 93 | 14 | 0
32 | CC(C)C[C@H](NC(=O)c1cc2ccccc2s1)C(=O)N[C@H]1CCN(Cc2ccc(OC3CCN(C)C3)c(Cl)c2)C1.O=C(O)C(F)(F)F (stereo not given in full) | 97 | 65 | 68
33 | Cc1[nH]c(C)c(-c2ccc(OCCCCSc3ccncc3)cc2)c(=O)c1Br | 97 | 97 | 0
34 | Cc1ccc(OCC2CCN(c3ncc(C(=O)NCCCN4CCCC4=O)cc3Cl)CC2)cc1 | 94 | 71 | 7
35 | C[C@H](Cc1ccc(C[C@@H](C)NC[C@H](O)c2cccc(Cl)c2)cc1)NC[C@H](O)COc1ccccc1.Cl | 96 | 60 | 99
36 | C=CCOC(=O)N1CCC(CNCc2cccc(-c3ccc(-c4nc5ccccc5[nH]4)s3)c2)C1.O=C(O)C(F)(F)F (stereo not given) | 99 | 63 | 9
37 | COc1ccc(Nc2ncc3c(-c4cccc(NC(=O)Cc5ccc(O)cc5)c4)c[nH]c3n2)cc1OC | 100 | 99 | 48
38 | Cc1c(C(=O)Nc2cc(Sc3ccc(F)cc3)cc([N+](=O)[O-])c2)sc2ncn(Cc3ccccc3F)c(=O)c12 | 98 | 45 | 2
39 | Cl.OCCNc1nc(Nc2ccc(F)cc2)nc2ccccc12 | 94 | 73 | 10
40 | O=C(/C=C/c1ccc(Cl)c(Cl)c1)NCCCCCN1CCC(NC(=O)NC2CCCC2)CC1 | 99 | 31 | 21
41 | Cl.N#Cc1ccc2c(c1)CCN(CCC1CCC(NC(=O)/C=C/c3c[nH]c4ccc(F)cc34)CC1)CC2 (stereo not given) | 100 | 83 | 18
42 | O=C(Nc1cccc(-c2ccc(-c3nc4ccccc4[nH]3)cc2)c1)c1cccnc1 | 100 | 1 | 18
43 | Nc1nc(N)c2c(Cl)c(N3CCOCC3)ccc2n1 | 96 | 3 | 65
44 | Cc1cc(C(=O)Nc2ccc(-c3nc4ccccc4[nH]3)cc2)ccc1[N+](=O)[O-] | 100 | 47 | 55
45 | Cn1nc(-c2ccccc2F)c2cc(C(=O)NC3CCN(Cc4ccccc4)CC3)sc21 | 97 | 34 | 5
